About 83,000 compounds went through this panel and 20% of them were active in at least one assay; those are over-represented in the sample as a whole.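 96-well plates, one dose, 48 hours. Percent growth reported; active if below 10.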 Values without a mark were called inactive. Activity calls are given as the source filed them.

The subject of this assay is IGROV1 ovarian. The assay is described as follows: NCI-60 one-dose screen, 48 h (100 = growth as untreated, 0 = no growth, -100 = all killed). The following applies: 10 µM unless noted. The method, then:
Growth inhibition of the IGROV1 human tumor cell line is measured as a screen for anti-cancer activity. Cells are grown in 96 well plates and exposed to the test compound for 48 hours. Compounds are tested at a single concentration, which is 10^-5 M for most compounds. The reported endpoint is percent growth (GI% or GIPRCNT), where numbers from 0 - 100% represent growth inhibition, and numbers from -100% - 0 represent cell death. For example, a value of 40 represents 60% growth inhibition. A value of 0 means no net growth occurred over the course of the experiment. A value of -40 indicates 40% of cells at the beginning of the experiment died by the end of the experiment. A value of -100 means all cells are dead at the end of the experiment.
NCI-60 Human Tumor Cell Lines Screen was performed using the standard one-dose NCI protocol, which is described in more detail at https://dtp.cancer.gov/discovery_development/nci-60/default.htm.
Compounds with GIPRCNT values below 10 were considered active. Activity score was based on GIPRCNT using the following formula: […]
Score is 0 for GIPRCNT values of 100 or above, 50 for GIPRCNT values of 0, and 100 for GIPRCNT values of -100.
Take `O=C(NCCCO)c1cc(Cl)ccc1O`: the growth is 28.1%. The result for `Nc1ccc(C2=Nc3cccc4cccc(c34)S2)cc1` reads 67.5%; that for `Clc1ccc(CCC(Cn2ccnc2)Sc2c(Cl)cccc2Cl)cc1` (stereo not given), 59%; that for `CCn1c2ccccc2c2ccc(C(C)=O)cc21`, 111%. The result for `NCCCc1nnc(CCC(=O)c2nc3ccccc3[nH]2)o1` reads 104%; that for `O=C(Nc1nc(-c2ccc(Cl)cc2)cs1)c1cc(O)c(O)c(O)c1`, 15.7%; that for `CC(C)[C@]12O[C@H]1[C@@H]1O[C@]13[C@]1(O[C@H]1C[C@H]1C4=C(CC[C@@]13C)C(=O)OC4)[C@@H]2OC(=O)CN(C)C`, -17.1% (active). For `COc1cc(/C=C2\COc3ccc(O)cc3C2=O)cc(OC)c1`, the growth was 73.2%. Regarding `COc1ccc(OC)c(/C=C/c2nc(=S)n(-c3ccc(Cl)cc3)[nH]2)c1`, the growth was 40.1%. As to `CC[N+](C)(CC)CCCC(C)Nc1ccnc2cc(Cl)ccc12` (stereo not given), the growth is 110%. As for `COc1ccc2c(c1)/C(=C\c1c[nH]c3ccc(F)cc13)C(=O)N2`, the growth is 69.5%. `Cc1cc2c(C#N)n3c(c2cc1C)C(=O)C(c1ccccc1)Oc1ccccc1-3` (stereo not given): the growth was 48.8%. The result for `Cc1c(C(N)=O)sc2c1c(=O)n(Cc1ccccc1)c1nnc(S(=O)(=O)CC(=O)Nc3ccc(Cl)cc3)n21` reads 40%; that for `CC(C)COCC(CN(Cc1ccccc1)c1ccccc1)N1CCCC1` (stereo not given), 53.3%; that for `CCOc1cc(-c2ccc[nH]2)[nH]c1/C=C1\N=C(C)C(C(=O)OC)=C1C`, -45% (active). With `Cc1c(C)c(N2C(=O)C=CC2=O)c(C)c(C)c1N1C(=O)C=CC1=O`, the growth is 83.6%. The result for `COc1ccc(/C=C2\NC(=S)NC2=O)cc1` reads 96%. With `CN(C)c1nc(N)nc(Cn2c(-c3nonc3N)nc3ccccc32)n1`, the growth was 95.7%. The result for `O=C(Nc1cccc(-n2cc(-c3ccncc3)c(-c3ccc(O)c(Cl)c3)n2)c1)Nc1ccc(Cl)c(C(F)(F)F)c1` reads -20.9% (active). For `c1csc([C@@H]2C[C@@H]3Cc4ccc5ccccc5c4N2O3)c1`, the growth is 105%. In the case of `O=C(/C=C/c1cc2ccccc2[nH]c1=O)c1ccc(O)cc1`, the growth is 53.8%. Regarding `Cc1cc(C)n2nc(SCC(=O)Nc3sc4c(c3C(N)=O)CCC4)nc2n1`, the growth is -2.56% (active). The result for `c1cncc(CNc2ccccc2-c2nnc(Nc3ccc4c(c3)OCO4)o2)c1` reads 25.2%; that for `N#CCCN(CCO)c1ccccc1`, 103%. Take `COc1ccc(/C=N\Nc2ccc([N+](=O)[O-])cn2)cc1OC`: the growth was 23.2%. In the case of `O=C1CCCN1C1CCN(Cc2cc3ccccc3[nH]c2=O)c2ccccc21` (stereo not given), the growth is 90%. The result for `Oc1[nH]c2ccccc2c1/C=c1/ccc2c(c1)N=C(c1cc(F)cc(F)c1)N=2` reads 63.3%; that for `O=[N+]([O-])c1ccc(N/N=C/c2c(O)ccc3ccccc23)nc1`, 18.5%.

For `O=[N+]([O-])c1ccc2c(c1)S(=O)c1cc([N+](=O)[O-])ccc1N2`, the growth is 117%. The result for `CCN1C2=C(SC(=S)C1=C1SC(C(=O)OC)=C(C(=O)OC)S1)SC(=Nc1ccc(OC)cc1)C2=O` reads -58.3% (active).

Turning to `COc1ccc(-c2cnnn2-c2cc(OC)c3c(c2)OCO3)cc1`, the growth was 17.9%. The result for `CCC1=C(c2ccc(OC)cc2)C(C)(C)Oc2cc(O)c(CN3CCCC3)cc21` reads 87.1%; that for `CCN(CC)CCCNCCCNc1cc(OC)cc2cccnc12`, 73.9%. The result for `CCOC(=O)C1=C(C)N2C(=NC3=C(CCC/C3=C\c3ccc(Cl)cc3)C2c2ccc(Cl)cc2)S1` (stereo not given) reads 12.8%; that for `C[C@@H]1CC[C@H]2[C@@H](C)C(O)O[C@@H]3O[C@]4(C)CC[C@@H]1[C@]32OO4` (stereo not given in full), 38.9%.

On to `CCCCN(CCCC)CCCOC(=O)c1ccc(N)cc1`, for which the growth is 75.8%. As for `O=C1Cc2cc(CCN3CCN(CCOCCO)CC3)c(Cl)cc2N1Cc1ccc(-c2ccccc2-c2nn[nH]n2)cc1`, the growth was 107%.

Consider `C/C(=C\CCc1ccsc1)CC/C=C(\C)CCCN1CCC(CO)CC1`, for which the growth was 56.1%. The result for `COC(=O)[C@]1(C(C)C)N[C@H](c2cn(-c3ccccc3)nc2-c2ccccc2)[C@@H]2C(=O)N(c3ccc(Cl)cc3)C(=O)[C@@H]21` reads 103%; that for `COc1cc(C2NC(c3ccc(Cl)cc3)C(C)C(=NC(=O)c3cnccn3)C2C)cc(OC)c1OC` (stereo not given), 91.6%.

The values above are taken from PubChem BioAssay (NCI).
